# Peg3 promoter = reduces Peg3 promoter-driven luciferase expression in HeLa; HeLa PEG-Prom luciferase reporter, luminescence, overnight; actives 1.7% (n = 360,000); AID 588405; inhibition, % at 20 µM;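 active means inhibition of at least 50% at 20 µM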
# TROY NFkB inh = inhibitors of TROY-dependent NF-kB signaling; Q293 LMP1-TROYcd NF-kB luciferase reporter, 4 h; inhibition, % at 10 µM; actives 0.98% (n = 360,000); AID 1347056;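 active means compounds whose plate-normalised and pattern-corrected inhibition of the luciferase reporter signal at the single screening dose is 50% or more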
# KKLEB cytotox = counter-screen for CF NF-kB inhibitors: cytotoxicity; actives 0.36% (n = 360,000); activity change (cytotoxicity), % at 5 µM; KKLEB CF airway cells viability, ATPlite luminescence, overnight; active compounds read low; cells stimulated with P. aeruginosa culture filtrate;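 active means corrected activity change at or below -50% at 5 µM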
# CF NFkB inh = blocks PAF-induced NF-kB reporter in cystic fibrosis cells. KKLEB NF-kB-GFP reporter, GFP fluorescence overnight. inhibition, % at 5 µM. actives 0.86% (n = 360,000). AID 588850;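 active means at least 50% inhibition at 5 µM, scaled per plate between neutral and stimulator controls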;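 further: PAF is a Pseudomonas aeruginosa culture filtrate used as stimulus; plate controls were PAF-stimulated DMSO wells for no effect and unstimulated DMSO wells for full effect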
# HIF-2a block = blocks HIF-2a reporter activity | 786-0 RCC cells HIF-2a reporter, luciferase luminescence, overnight | inhibition, % at 18.8 µM | actives 0.72% (n = 360,000) | AID 624352;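 active means inhibition of the luminescence signal of 40% or more relative to plate controls, in a single-dose primary screen at 18.75 µM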
# TWEAK-Fn14 inh = blocks TWEAK-Fn14 interaction in a reporter cell assay | TWEAK-stimulated Fn14 reporter cells, luciferase luminescence, 8 h | inhibition, % at 10 µM | actives 2% (n = 360,000) | AID 1159606; in the data active means inhibition above about 50%
# CF NFkB inh conf = CF NF-kB inhibition confirmation, single concentration; actives 64% (n = 1,300); shares compounds with CF NFkB inh; inhibition, % at 5 µM; KKLEB CF airway cells, PAF-induced NF-kB-GFP fluorescence, overnight; in the data active means inhibition above about 40%;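 further: stimulus PAF is a Pseudomonas aeruginosa filtrate and not platelet activating factor; plate controls were DMSO wells with stimulus for no effect and unstimulated DMSO wells for full effect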
# An asterisk follows results filed as active; nt = no result shown; ! = repeats disagree. The list is not random: actives were taken first. Their share in the collection is about 4%.
SMILES,Peg3 promoter,TROY NFkB inh,KKLEB cytotox,CF NFkB inh,HIF-2a block,TWEAK-Fn14 inh,CF NFkB inh conf
COc1ccc(COC(=O)C2=C(C)NC(=O)NC2c2ccc(F)cc2)cc1 (configuration not stated),27,33,-6,60*,33,53*,59*
CC(=O)c1sc(NC(=O)C=C(C)C)nc1C,-102,-39,5,-9,-141,-12,nt
O=C(O)c1ccc(NC(=O)c2cccc(S(=O)(=O)Nc3ccc(C(=O)O)cc3)c2)cc1,0,9,0,13,24,11,nt
CCn1c(Oc2ccccc2)nc2c1c(=O)n(C)c(=O)n2C,10,10,-3,33,26,33,nt
Cc1ccc(NC(=O)CSC2=C(C#N)C(c3ccco3)C3=C(CCCC3=O)N2)cc1 (configuration not stated),1,1,5,3,-9,-3,nt
CCC(C)N(C(=O)CSc1nc(-c2cccs2)nc2ccccc12)C1CCS(=O)(=O)C1 (configuration not stated),44,-7,-12,6,16,26,nt
COc1ccc(C(=O)NCCc2ccc(C(F)(F)F)cc2)cc1S(=O)(=O)N1CCOCC1,7,6,5,-30,11,-1,nt
Cc1ccc(C(=O)/C=C/c2ccc3c(c2)OCCO3)c(O)c1,-328,27,14,10,-76,13,nt
Cc1nnc(Sc2nc3ccccc3o2)c2ccccc12,-102,-20,-35,55*,-40,36,52*
CC1(C)CC(=O)c2sc(NC(=O)CCS(=O)(=O)c3ccccc3)nc2C1,17,-3,-12,68*,-42,23,33
COc1cc(/C=C2\SC(=O)N(CCNC(=O)c3sc4cc(F)ccc4c3Cl)C2=O)cc(OC)c1OC,7,-22,-42,55*,17,-15,67*
CNc1cncc(-c2ccc(OC)c(OC)c2)n1,8,-7,-10,56*,9,19,39
Cc1ccnc(NC(=O)Cc2ccc(-c3ccccc3)cc2)c1,98*,41,-17,62*,-431,48,58*
COC(=O)c1ccc(Nc2c([N+](=O)[O-])c(=O)oc3ccccc23)cc1,26,11,-7,18,21,1,nt
CC1(C)CC(=O)C=C(NC2=CC3OC(c4ccccc4)OCC3OC2=O)C1 (configuration not stated),64*,17,-8,72*,40,76*,52*
Nc1cc2c(cc1Br)[nH]c(=O)c1ccccc12,-7,-7,-14,58*,-24,24,-59
O=S(=O)(Nc1ccc(-n2cnnn2)cc1)c1cccc(F)c1,12,9,-16,17,3,17,nt
CCC(CO)Oc1cc(NCc2ccc(C(C)(C)C)cc2)c2ncn(C(C)C)c2c1 (configuration not stated),19,21,1,51*,20,3,29
O=C(N/N=C/c1ccccc1O)NC12CC3CC(CC(C3)C1)C2,-234,2,15,-1,-73,-10,nt
c1ccc(C2[C@H]3CN(Cc4cccnc4)[C@H](c4ccccc4)C34CC2(c2cccnc2)C4)cc1 (some centres not stated),14,0,1,22,15,-8,nt
COc1ccc(N2C(=O)C3CC(C)=C(C)CC3C2=O)c(OC)c1 (configuration not stated),-8,10,-4,12,1,8,nt
Cc1cc2ccccn2c1C(=O)c1ccc(NN)c([N+](=O)[O-])c1,31,12,-8,56*,4,33,10
COc1ccc(-c2cn[nH]c2-c2ccc(OC)cc2O)cc1,28,43,-5,72*,9,78*,80*
O=C(CCS(=O)(=O)c1ccccc1)N(CCCN1CCOCC1)c1nc2ccccc2s1,108*,-13,-22,73*,-141,28,55*

# Screening data deposited in PubChem BioAssay by Sanford-Burnham Center for Chemical Genomics.
